# The supplement of paper PMC10811239
# Test system: LEGO organoid PT (PTEN-/-; TP53-/-)
# Assay: bioluminescence (viable cell) signal fold change after vs before treatment, normalised to DMSO (ratio); higher = more tumour cell growth / less inhibition
# Conditions: 10 µM; treatment time 6 days
# Method: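 Luc2-labelled iPSC-derived glioblastoma-like organoids (LEGOs, genotypes PT = PTEN-/-;TP53-/-, PTCC = plus CDKN2A/B-/-, PTN = plus NF1-/-) were treated with 10 uM drug for 6 days (applied every other day) at 37 C. Bioluminescence imaging was done before treatment and 2 days after the last dose. BLI signals were normalised to the DMSO control on the same day and then to the pre-treatment signal (N=3).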
row,Structure (SMILES),bioluminescence
1,COc1cc(Nc2c(C#N)cnc3cc(OCCCN4CCN(C)CC4)c(OC)cc23)c(Cl)cc1Cl [Bosutinib],1.24
2,CN(C)CCCN1c2ccccc2CCc2ccccc21.Cl [Imipramine hydrochloride],0.921
3,CC/C(=C(/CC)c1ccc(O)cc1)c1ccc(O)cc1 [Diethylstilbestrol],1.01
4,N#Cc1ccc2[nH]cc(CCCCN3CCN(c4ccc5oc(C(N)=O)cc5c4)CC3)c2c1 [Vilazodone],0.812
5,CO[C@H]1C[C@@H]2CC[C@@H](C)[C@@](O)(O2)C(=O)C(=O)N2CCCC[C@H]2C(=O)O[C@H]([C@H](C)C[C@@H]2CC[C@@H](OC(=O)C(C)(CO)CO)[C@H](OC)C2)CC(=O)[C@H](C)/C=C(\C)[C@@H](O)[C@@H](OC)C(=O)[C@H](C)C[C@H](C)/C=C/C=C/C=C/1C [Temsirolimus],1.26
6,CCN(CC)CCNC(=O)c1cc(Cl)c(N)cc1OC [5-Chloro-2-methoxyprocainamide],1.1
7,Cl.O=c1n(CCCN2CCN(c3cccc(Cl)c3)CC2)nc2ccccn12 [Trazodone hydrochloride],1.97
8,COc1cc2c(cc1OC)C(=O)C(CC1CCN(Cc3ccccc3)CC1)C2.Cl (stereo not drawn) [Donepezil HCl],0.543
9,Cc1nc2n(c(=O)c1CCN1CCC(c3noc4cc(F)ccc34)CC1)CCCC2O (stereo not drawn) [Paliperidone],1.4
10,CN1CCN(CCCN2c3ccccc3Sc3ccc(C(F)(F)F)cc32)CC1.Cl.Cl [Trifluoperazine dihydrochloride],0.771
11,O=C(O)Cc1ccccc1Nc1c(Cl)cccc1Cl [Diclofenac],1.11
12,CCc1cc2c(cc1N1CCC(N3CCOCC3)CC1)C(C)(C)c1[nH]c3cc(C#N)ccc3c1C2=O [Alectinib],1.13
13,CC(C(=O)O)c1cccc(C(=O)c2ccccc2)c1 (stereo not drawn) [Ketoprofen],0.893
14,Nc1nc(NC2CC2)c2ncn([C@H]3C=C[C@@H](CO)C3)c2n1.Nc1nc(NC2CC2)c2ncn([C@H]3C=C[C@@H](CO)C3)c2n1.O=S(=O)(O)O [Abacavir sulfate],0.703
15,COc1ccc2c(c1)c(CC(=O)O)c(C)n2C(=O)c1ccc(Cl)cc1 [Indometacin],1.04
16,CO/N=C(\C(=O)N[C@@H]1C(=O)N2C(C(=O)[O-])=C(C[N+]3(C)CCCC3)CS[C@H]12)c1csc(N)n1.Cl.Cl.O [Cefepime Dihydrochloride Monohydrate],1.05
17,CCC(C)(C)C(=O)O[C@H]1C[C@@H](C)C=C2C=C[C@H](C)[C@H](CC[C@@H]3C[C@@H](O)CC(=O)O3)[C@H]21 [Simvastatin],1.45
18,Cl.OC(CCN1CCCCC1)(c1ccccc1)C1CCCCC1 (racemic) [DL-trihexyphenidyl hydrochloride],1.67
19,Cl.NC12CC3CC(CC(C3)C1)C2 [Amantadine hydrochloride],0.852

row,Structure (SMILES),bioluminescence
1,C[C@H]1[C@H](NC(=O)/C(=N\OC(C)(C)C(=O)O)c2csc(N)n2)C(=O)N1S(=O)(=O)O [Aztreonam],1.04
2,CN(C)CC(c1ccc(O)cc1)C1(O)CCCCC1.O=C(O)CCC(=O)O (stereo not drawn) [Desvenlafaxine succinate hydrate],1.67
3,CNCC[C@@H](Oc1ccccc1C)c1ccccc1.Cl [Atomoxetine hydrochloride],0.833
4,Nc1nc(Cl)nc2c1ncn2[C@H]1C[C@H](O)[C@@H](CO)O1 [Cladribine],1.81
5,O.O.O.O.O.O.O.O=C1CN(/N=C/c2ccc(-c3ccc([N+](=O)[O-])cc3)o2)C(=O)[N-]1.O=C1CN(/N=C/c2ccc(-c3ccc([N+](=O)[O-])cc3)o2)C(=O)[N-]1.[Na+].[Na+] [Dantrolene sodium hemiheptahydrate],0.935
6,N=C(N)NCCCC[C@@H]1NC(=O)CCSSC[C@@H](C(N)=O)NC(=O)[C@@H]2CCCN2C(=O)[C@H](Cc2c[nH]c3ccccc23)NC(=O)[C@H](CC(=O)O)NC(=O)CNC1=O [Eptifibatide],1.89
7,N[C@@H](Cc1ccc(O)c(O)c1)C(=O)O [Levodopa],0.963
8,NC(=O)c1cn(Cc2c(F)cccc2F)nn1 [Rufinamide],0.54
9,C[C@H](Cn1cnc2c(N)ncnc21)OCP(=O)(O)O [Tenofovir],0.702
10,Nc1cccc2c1C(=O)N(C1CCC(=O)NC1=O)C2=O (stereo not drawn) [Pomalidomide],1.5
11,CCC1=C[C@@H]2CN(C1)Cc1c([nH]c3ccccc13)[C@@](C(=O)OC)(c1cc3c(cc1OC)N(C)[C@H]1[C@@](O)(C(=O)OC)[C@H](OC(C)=O)[C@]4(CC)C=CCN5CC[C@]31[C@@H]54)C2.O=C(O)[C@H](O)[C@@H](O)C(=O)O.O=C(O)[C@H](O)[C@@H](O)C(=O)O [Vinorelbine Tartrate],1.03
12,CC(C)(Sc1cc(C(C)(C)C)c(O)c(C(C)(C)C)c1)Sc1cc(C(C)(C)C)c(O)c(C(C)(C)C)c1 [Probucol],0.49
13,Cc1cn([C@H]2C=C[C@@H](CO)O2)c(=O)[nH]c1=O [Stavudine],3.29
14,C[C@@](Cc1ccc(O)c(O)c1)(NN)C(=O)O.O [Carbidopa Hydrate],0.415
15,CNCCC(Oc1ccc(C(F)(F)F)cc1)c1ccccc1.Cl (stereo not drawn) [Fluoxetine hydrochloride],0.929
16,N[C@@H](CC(=O)O)C(=O)O [L-Aspartic acid],0.844
17,Cl.CNCC\C=C1\c2ccccc2CCc2ccccc12 [Nortriptyline hydrochloride],0.795
18,C[C@@H]1COCCN1c1cc(C2([S@](C)(=N)=O)CC2)nc(-c2ccnc3[nH]ccc23)n1 [Ceralasertib],0.917
19,C[C@@H]1CCN(C(=O)CC#N)C[C@@H]1N(C)c1ncnc2[nH]ccc12 [Tofacitinib],1.24
